# Data reported in paper PMC4336329 (PLoS ONE, 2015).
# Screen size: about 310,000 compounds; about 14,000 (4.5%) showed an effect of 50% or more. Effects have a minus sign here. Only a selection was taken, and strong results are over-represented in it overall.
# Target: human ether-à-go-go-related gene (hERG) potassium channel (human, UniProt Q12809)
# Assay: primary screen, population patch clamp on CHO cells stably expressing hERG; higher = less effect of the substance
# 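Also: peak tail current of the secondary pulse compared with the same well before compound.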
# human ether-à-go-go-related gene (hERG) potassium channel, sequence (Q12809 whole entry, looked up): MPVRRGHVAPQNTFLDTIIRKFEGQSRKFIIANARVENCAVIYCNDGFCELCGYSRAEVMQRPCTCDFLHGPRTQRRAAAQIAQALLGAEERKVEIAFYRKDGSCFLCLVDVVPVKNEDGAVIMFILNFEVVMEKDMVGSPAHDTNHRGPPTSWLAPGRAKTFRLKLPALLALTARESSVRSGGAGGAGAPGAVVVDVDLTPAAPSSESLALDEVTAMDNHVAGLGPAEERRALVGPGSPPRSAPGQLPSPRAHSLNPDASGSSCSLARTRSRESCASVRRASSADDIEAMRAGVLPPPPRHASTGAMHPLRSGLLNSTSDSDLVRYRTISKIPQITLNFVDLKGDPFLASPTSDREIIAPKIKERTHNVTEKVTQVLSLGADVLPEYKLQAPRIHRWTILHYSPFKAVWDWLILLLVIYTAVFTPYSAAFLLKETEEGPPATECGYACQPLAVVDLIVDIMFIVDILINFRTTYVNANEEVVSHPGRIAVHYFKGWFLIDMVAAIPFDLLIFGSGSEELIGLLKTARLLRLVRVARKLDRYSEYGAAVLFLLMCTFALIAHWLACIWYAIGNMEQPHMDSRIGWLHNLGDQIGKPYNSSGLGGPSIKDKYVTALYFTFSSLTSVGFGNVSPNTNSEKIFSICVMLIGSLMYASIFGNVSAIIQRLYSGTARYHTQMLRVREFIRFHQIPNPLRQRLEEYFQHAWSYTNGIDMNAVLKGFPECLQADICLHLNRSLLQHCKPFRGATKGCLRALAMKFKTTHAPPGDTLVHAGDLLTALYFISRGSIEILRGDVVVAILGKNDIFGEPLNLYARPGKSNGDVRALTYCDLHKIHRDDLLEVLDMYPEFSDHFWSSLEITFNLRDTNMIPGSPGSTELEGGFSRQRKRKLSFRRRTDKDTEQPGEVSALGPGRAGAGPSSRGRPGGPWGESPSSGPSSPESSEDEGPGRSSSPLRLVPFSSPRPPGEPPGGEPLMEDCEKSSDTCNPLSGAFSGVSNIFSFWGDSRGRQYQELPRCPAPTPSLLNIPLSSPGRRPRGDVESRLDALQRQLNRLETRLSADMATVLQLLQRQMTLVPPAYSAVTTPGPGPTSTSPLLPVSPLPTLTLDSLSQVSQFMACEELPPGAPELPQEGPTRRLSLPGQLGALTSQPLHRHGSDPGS
row,Structure (SMILES),"hERG current change (%, negative = inhibition) at 10uM [%]"
1,Cc1ccc(Sc2nc(-c3ccccc3)nnc2C(F)(F)F)cc1,11.7
2,O=C(CCn1nc(-c2ccccc2)ccc1=O)N1CCCC1,-45
3,O=C(NCCc1ccccc1)/C(=C\c1ccc([N+](=O)[O-])cc1)NC(=O)c1ccco1,-80.7
4,O=C1N=C(N2CCOCC2)S/C1=C\C=C/c1ccccc1,-58.2
5,CCOC(=O)CSc1nc2cc(C(=O)N3CCC(C(N)=O)CC3)ccc2c(=O)n1C1CCCCC1,-10.7
6,Cc1ccc(-c2nc(=O)[nH]c3ccccc23)cc1,-20
7,Cc1ccccc1NC(=O)Cn1nc(-c2ccc(Cl)s2)ccc1=O,13.6
8,COc1ccc(CNCCc2c[nH]c3ccccc23)c(OC)c1OC.O=C(O)C(=O)O,-7.44
9,COc1ccccc1/C=C1/C(=O)ON=C1C,12.5
10,N#Cc1ccc(NC(=O)N2CCC(c3nc4c(nnn4Cc4cccc(Cl)c4)c(=O)[nH]3)CC2)cc1,3.5
11,Cc1c(C(=O)N2CCN(c3ccccn3)CC2)sc2ncnc(N3CCOCC3)c12,-59
12,CSc1ccccc1OCc1cc(C(=O)NCC(C)(C)N2CCOCC2)no1,-93
13,O=C1C(=O)N(CCN2CCOCC2)C(c2ccncc2)/C1=C(/O)c1ccc2c(c1)OCO2 (centres unmarked),8.87
14,NC(=O)COc1cccc(/C=N/NC(=O)c2ccc(-n3cccc3)cc2)c1,13.5
15,CC(=O)c1ccc(N2CCN(C(=O)c3cc(-c4ccc5c(c4)OCO5)nc4ccccc34)CC2)cc1,2.88
16,COc1ccc(CCn2c(C(C)C)nc3c(c(=O)c4ccccc4n3C)c2=O)cc1,-30
17,O=C(C1CCN(c2nnc(-n3cccc3)s2)CC1)N1CCN(c2cccc(C(F)(F)F)c2)CC1,-22.8
18,CC(=O)Nc1ccc(N2CCc3c(C)c(C#N)c4nc5ccccc5n4c32)cc1,8.55
19,O=C(c1ccc(Br)s1)N1CCN(C/C=C/c2ccccc2)CC1,-40.6
20,COC(=O)Cc1ccc(NC(=S)NCc2ccccc2Cl)cc1,-6.56
21,Cc1cc(CNC(=O)c2cccc([N+](=O)[O-])c2)c2ccccc2n1,6.72
22,CSc1nc(NCc2ccco2)c2c3c(sc2n1)CN(C)CC3,-75

row,Structure (SMILES),"hERG current change (%, negative = inhibition) at 10uM [%]"
1,CCCCCn1c(CCNC(=O)c2cccs2)nc2ccccc21,-52.5
2,Cc1ccc(CN2CCC(n3nccc3NC(=O)C3CCOC3)CC2)cc1 (centres unmarked),-26.8
3,COCCn1cnnc1SCC(=O)Nc1cccc(S(=O)(=O)N2CCCCCC2)c1,-60.3
4,CCCCNC(=O)CSc1cc(=O)n(C)c2ccccc12,4.11
5,c1ccc2c(CCNc3ncnc4nc[nH]c34)cccc2c1,-6.53
6,COC(=O)c1cc(S(=O)(=O)NCCc2ccccc2)c[nH]1,5.93
7,COc1ccc(C(=O)NCCN2CCN(C(=O)c3ccc(OC)c(OC)c3)CC2)cc1OC,14.5
8,COc1ccc(N2C(=O)CCC(C(=O)Nc3ccccn3)C2c2ccc(OC)c(OC)c2)cc1 (centres unmarked),8.15
9,CC(C)CCN(CCC(C)C)CC(O)Cn1c2ccccc2c(=O)c2ccccc21 (centres unmarked),-22
10,O=C(Cc1ccc(Cl)cc1)N/N=C/c1ccncc1,-27.3
11,COC(=O)c1ccc(/C=N/NC(=O)c2cccc(F)c2)cc1,6.65
12,O=C(Cc1cccs1)N1CCCC(c2nc3c(nnn3Cc3cccc(Cl)c3)c(=O)[nH]2)C1 (centres unmarked),-55.6
13,COc1ccc(-n2c(SCC(N)=O)nc3sc4c(c3c2=O)CCC4)cc1,-16.9
14,Cc1ccc(OCCC(=O)Nc2ccc(S(=O)(=O)Nc3cc(C)nc(C)n3)cc2)cc1,1.18
15,COC(=O)CCCC1=CC2=CC(=O)C(C)(OC(=O)c3cccs3)C(=O)C2=CN1CCc1c[nH]c2ccccc12 (centres unmarked),15
16,Cc1cc(C)n(-c2nc3ccccc3n3c(C)nnc23)n1,6.03
17,c1ccc(-c2nn[nH]n2)nc1,9.49
18,COc1ccc(OCc2nn3c(-c4ccco4)nnc3s2)cc1,-36.6
19,CC[C@@H](C)[C@H](NC(=O)OC(C)(C)C)c1nnc(S(=O)(=O)Cc2cc(C)ccc2C)o1,4.09
20,C/C(=C\C(=O)c1ccccc1)NCc1ccc(F)cc1,-22.7
21,CCN(C(=O)c1cc2c(=O)[nH]c3ccc(C)cc3c2s1)c1ccc(OC)cc1,9.09
22,Cc1ccc(CSc2nc3ccncc3n2CC(=O)Nc2cc(C)cc(C)c2)cc1,7.38
